Records with an inconclusive call do not appear. Active and inactive are the calls of the source. Unless noted, calls come from the whole dose curve.
What was measured:
[1] = Nuclear factor erythroid 2-related factor 2/antioxidant responsive element (Nrf2/ARE) small molecule agonists: qHTS cell viability counter screen in human keratinocytes (AID 1919968; active = well fitted curve in the direction sought with a large enough effect in the repeat runs; an effect the other way counts as inactive or inconclusive; note: nearly all actives have a fitted effect of over 55% in size; note: potency is the fitted concentration of half-maximal effect)
How it was run: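 HaCaT ARE reporter line, 1,500 cells/well; 5 h settle, 37 C/5% CO2; cpd in DMSO pinned; 23 h exposure; CellTiter-Fluor, 1 h; fluorescence.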

[2] = Nuclear factor erythroid 2-related factor 2/antioxidant responsive element (Nrf2/ARE) small molecule agonists: luciferase reporter gene qHTS assay in human keratinocytes (AID 1919969); note: nearly all actives have a fitted effect of over 35% in size; note: potency is the fitted concentration of half-maximal effect
[3] = molecular target: KiSS-1 receptor (Homo sapiens) (UniProt Q969F8); test: Human kisspeptin (KISS1R) small molecule agonists, calcium flux assay in KISS1R-HEK293 cells (AID 1920064; active = well fitted curve in the direction sought with a large enough effect in the repeat runs; an effect the other way counts as inactive or inconclusive)
Sequence of KiSS-1 receptor (Homo sapiens) (Q969F8 whole entry, looked up): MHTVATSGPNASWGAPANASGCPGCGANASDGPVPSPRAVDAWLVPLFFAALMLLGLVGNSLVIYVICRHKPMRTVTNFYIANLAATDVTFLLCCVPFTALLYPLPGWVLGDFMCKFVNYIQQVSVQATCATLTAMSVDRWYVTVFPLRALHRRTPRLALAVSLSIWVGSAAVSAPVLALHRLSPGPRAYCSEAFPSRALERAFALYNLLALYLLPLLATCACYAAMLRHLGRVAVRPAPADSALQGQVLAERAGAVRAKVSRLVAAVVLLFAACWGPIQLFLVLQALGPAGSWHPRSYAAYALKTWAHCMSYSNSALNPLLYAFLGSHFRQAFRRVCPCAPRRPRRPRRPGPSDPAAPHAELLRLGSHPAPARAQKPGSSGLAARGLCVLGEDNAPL
How it was run: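 Stable human KISS1R HEK293 line; 18 h plating, 37 C/5% CO2; calcium dye 1 h 37 C; compound pin transfer; kinetic fluorescence Ex/Em 480/540, 3 min.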

[4] = G protein-coupled receptor (GPCR) small molecule agonists, calcium flux assay: HEK293 wild type cell line counter screen (AID 1920065)
How it was run: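 Kinetic fluorescence at Ex/Em 480/540, recorded every second over 3 min, served as the read-out after compound addition. Each compound was tested at 15 concentrations in triplicate on cells pre-loaded with calcium dye for 1 h.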

[5] = p53 small molecule agonists, cell-based qHTS assay with rat liver microsomes (AID 1963578)
How it was run: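 Read-out is beta-lactamase reporter fluorescence (LiveBLAzer, 2 h, room temperature, dark) in p53RE-bla cells treated 16 h at 37 C with compound, rat liver microsomes and NADPH, both 0.5 mg/mL final.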

[6] = p53 small molecule agonists, cell-based qHTS assay with rat liver microsomes: qHTS cell viability counter screen (AID 1963580); note: nearly all actives have a fitted effect of over 45% in size; note: potency is the fitted concentration of half-maximal effect
How it was run: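 p53RE-bla HCT-116 cells (4,000/well) rested 5 h at 37 C, then given Tox21 compounds in DMSO with rat liver microsomes (0.5 mg/mL final) plus NADPH (0.5 mg/mL final) for 16 h at 37 C. Viability read by CellTiter-Glo luminescence after 30 min at room temperature.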

[7] = p53 small molecule agonists, cell-based qHTS assay: qHTS cell viability counter screen (AID 1963581); note: nearly all actives have a fitted effect of over 45% in size
How it was run: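 HCT-116 p53RE-bla cells, 4,000/well, plated 5 h before compound pin transfer; 16 h at 37 C; bla substrate 2 h RT; then CellTiter-Glo, 30 min RT, luminescence.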

[8] = p53 small molecule agonists, cell-based qHTS assay (AID 1963582; active = well fitted activation curve with a large enough effect in the signal ratio in the repeat runs, not every such curve was filed as active; the % refers to the signal ratio)
How it was run: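 Reporter line: p53RE-bla. Pre-incubation 5 h, 37 C, 5% CO2; compound (DMSO, pin tool) 16 h, 37 C; B/G FRET substrate 2 h RT; fluorescence intensity read.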

[9] = molecular target: 5-hydroxytryptamine receptor 2A (Homo sapiens) (UniProt P28223); test: 5-hydroxytryptamine receptor 2A (HTR2A) small molecule antagonists, cell-based qHTS assay (AID 1963586); note: nearly all actives have a fitted effect of over 45% in size; note: potency is the fitted concentration of half-maximal effect
Sequence of 5-hydroxytryptamine receptor 2A (Homo sapiens) (P28223 whole entry, looked up): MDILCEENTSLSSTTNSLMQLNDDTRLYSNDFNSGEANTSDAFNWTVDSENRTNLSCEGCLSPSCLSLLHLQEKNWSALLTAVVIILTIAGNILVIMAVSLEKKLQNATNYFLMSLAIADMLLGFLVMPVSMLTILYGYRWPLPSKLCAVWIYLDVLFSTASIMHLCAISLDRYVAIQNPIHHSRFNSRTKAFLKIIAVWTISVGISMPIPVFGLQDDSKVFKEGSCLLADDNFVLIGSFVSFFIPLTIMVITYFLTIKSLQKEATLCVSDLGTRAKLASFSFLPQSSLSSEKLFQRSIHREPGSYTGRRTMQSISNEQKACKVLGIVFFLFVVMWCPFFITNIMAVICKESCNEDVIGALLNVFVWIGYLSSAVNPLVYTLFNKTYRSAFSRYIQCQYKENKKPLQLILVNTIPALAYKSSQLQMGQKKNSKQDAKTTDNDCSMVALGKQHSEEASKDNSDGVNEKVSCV
How it was run: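 Antagonist-mode intracellular calcium assay: DOI (4 nM) added after 5 min compound pre-incubation at room temperature to dye-loaded HTR2A-CHO cells. Fluorescence followed for 3 min, sampled every second.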

[10] = molecular target: 5-hydroxytryptamine receptor 2A (Homo sapiens) (UniProt P28223); test: 5-hydroxytryptamine receptor 2A (HTR2A) small molecule agonists, cell-based qHTS assay (AID 1963587); note: nearly all actives have a fitted effect of over 30% in size; note: potency is the fitted concentration of half-maximal effect
How it was run: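 HTR2A-CHO cells, plated 18 h at 37 C/5% CO2, dye-loaded 1 h at 37 C; compounds in DMSO added by pin tool (agonist mode). Intracellular calcium flux read as kinetic fluorescence on FDSS over 2 min at 1 s intervals.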

[11] = molecular target: Muscarinic acetylcholine receptor M1 (Homo sapiens) (UniProt P11229); test: Cholinergic receptor muscarinic 1 (CHRM1) small molecule antagonists, cell-based qHTS assay (AID 1963588); note: nearly all actives have a fitted effect of over 40% in size
Sequence of Muscarinic acetylcholine receptor M1 (Homo sapiens) (P11229 whole entry, looked up): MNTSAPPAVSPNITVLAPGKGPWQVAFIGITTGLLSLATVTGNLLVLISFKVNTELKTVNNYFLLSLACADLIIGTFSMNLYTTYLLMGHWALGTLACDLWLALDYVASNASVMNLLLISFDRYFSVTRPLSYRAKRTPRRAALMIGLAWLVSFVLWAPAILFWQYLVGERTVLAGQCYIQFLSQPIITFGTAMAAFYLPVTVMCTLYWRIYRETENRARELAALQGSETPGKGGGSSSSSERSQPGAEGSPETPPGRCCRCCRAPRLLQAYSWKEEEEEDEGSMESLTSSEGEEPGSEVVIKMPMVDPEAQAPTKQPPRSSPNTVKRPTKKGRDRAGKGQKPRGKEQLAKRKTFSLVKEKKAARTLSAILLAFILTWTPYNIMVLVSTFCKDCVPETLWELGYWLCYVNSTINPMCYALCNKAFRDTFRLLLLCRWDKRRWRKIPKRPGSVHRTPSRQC
How it was run: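 CHRM1-CHO calcium-flux assay, antagonist mode. Cells were seeded 18 h, dye-loaded 1 h at 37 C and given compound for 5 min at RT, then acetylcholine was added at 50nM. FDSS fluorescence was read 3 min; 15 concentrations, three runs.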

[12] = molecular target: Muscarinic acetylcholine receptor M1 (Homo sapiens) (UniProt P11229); test: Cholinergic receptor muscarinic 1 (CHRM1) small molecule agonists, cell-based qHTS assay (AID 1963589); note: nearly all actives have a fitted effect of over 35% in size
How it was run: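 Human M1 in stable CHO line; 18 h plating, 1 h dye load 37 C; cpd added (agonist mode); Ca2+ fluorescence kinetic read, 1 s intervals; 15 conc, 3 runs.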

[13] = cAMP Responsive Elements (CRE) small molecule antagonists, cell-based qHTS assay (AID 1963591; active = well fitted inhibition curve with a large enough effect in the signal ratio in the repeat runs, not every such curve was filed as active; the % refers to the signal ratio)
How it was run: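 Beta-lactamase reporter read by FRET substrate (LiveBLAzer B/G) after 2 h at room temperature. CRE-bla HEK293T cells had received compound plus 0.25 uM (final) NKH477 for 3 h at 37 °C.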

[14] = molecular target: Beta-2 adrenergic receptor (Homo sapiens) (UniProt P07550); test: Adrenergic beta2 receptor (ADRB2) small molecule antagonists, cell-based qHTS assay (AID 1963592); note: series mostly up to about 92 µM; nearly all actives have a fitted effect of over 50% in size
Sequence of Beta-2 adrenergic receptor (Homo sapiens) (P07550 whole entry, looked up): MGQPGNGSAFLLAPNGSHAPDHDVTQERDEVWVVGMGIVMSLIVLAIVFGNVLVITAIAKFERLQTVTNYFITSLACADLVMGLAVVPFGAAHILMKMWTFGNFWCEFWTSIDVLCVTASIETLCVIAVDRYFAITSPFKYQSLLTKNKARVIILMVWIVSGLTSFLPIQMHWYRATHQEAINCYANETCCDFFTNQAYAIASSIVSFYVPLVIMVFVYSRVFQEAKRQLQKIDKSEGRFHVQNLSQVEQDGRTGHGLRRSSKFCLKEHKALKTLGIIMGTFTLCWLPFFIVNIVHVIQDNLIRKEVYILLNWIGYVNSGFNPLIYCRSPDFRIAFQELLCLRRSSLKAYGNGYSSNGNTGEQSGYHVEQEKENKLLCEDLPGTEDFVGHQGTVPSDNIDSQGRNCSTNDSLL
How it was run: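 Cells (CHO, stable ADRB2 overexpression) incubated 18-20hr at 37C; compounds added from DMSO; agonist mix (1nM isoproterenol, 100uM IBMX, 25uM Ro-20-1724) added; 0.5hr RT; d2-cAMP and anti-cAMP-cryptate added; 1hr RT; 665/615 nm read.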

[15] = molecular target: Beta-2 adrenergic receptor (Homo sapiens) (UniProt P07550); test: Adrenergic beta2 receptor (ADRB2) small molecule agonists, cell-based qHTS assay (AID 1963593);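 note: CHO cells stably overexpressing human ADRB2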
How it was run: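 CHO cells stably over-expressing ADRB2 were plated overnight at 37C, then dosed with compounds plus a stimulation mix containing 100uM IBMX and 25uM Ro-20-1724 for 0.5hr at room temperature. cAMP was measured by HTRF competition, 1hr.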

[16] = molecular target: D(2) dopamine receptor (Homo sapiens) (UniProt P14416); test: Dopamine D2 receptor (DRD2) small molecule agonists, cell-based qHTS assay (AID 1963594); note: nearly all actives have a fitted effect of over 35% in size
Sequence of D(2) dopamine receptor (Homo sapiens) (P14416 whole entry, looked up): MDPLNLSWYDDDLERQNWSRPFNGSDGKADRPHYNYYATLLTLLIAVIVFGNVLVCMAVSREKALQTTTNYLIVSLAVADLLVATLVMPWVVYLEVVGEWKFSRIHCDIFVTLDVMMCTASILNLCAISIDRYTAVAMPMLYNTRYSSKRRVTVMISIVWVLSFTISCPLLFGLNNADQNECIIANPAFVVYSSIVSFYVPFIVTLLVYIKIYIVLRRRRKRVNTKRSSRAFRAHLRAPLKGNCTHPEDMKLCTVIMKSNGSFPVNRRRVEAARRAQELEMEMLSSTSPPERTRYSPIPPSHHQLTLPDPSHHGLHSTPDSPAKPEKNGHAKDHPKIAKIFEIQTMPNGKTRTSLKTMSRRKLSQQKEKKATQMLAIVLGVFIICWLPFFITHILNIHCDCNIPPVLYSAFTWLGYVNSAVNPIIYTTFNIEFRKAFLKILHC
How it was run: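 HEK293 cells stably expressing DRD2 were cultured 24 h at 37 C, then given Ro20-1724 (0.1 mM final) and compounds for 10 min at room temperature. NKH477 (200nM) was then added for 30 min. cAMP was read by HTRF.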

[17] = molecular target: D(2) dopamine receptor (Homo sapiens) (UniProt P14416); test: Dopamine D2 receptor (DRD2) small molecule antagonists, cell-based qHTS assay (AID 1963595; active = well fitted inhibition curve with a large enough effect in the signal ratio in the repeat runs, with a control signal flat; the % refers to the signal ratio; note: potency is the fitted concentration of half-maximal effect)
How it was run: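 In this cell-based antagonist screen, compounds act for 10 min at room temperature before a 30 min challenge with 12 nM quinpirole and 200 nM NKH477. cAMP is quantified by HTRF competition in DRD2-HEK293 cells containing 0.1 mM Ro20-1724.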

[18] = p53 small molecule agonists, cell-based qHTS assay with human liver microsomes: qHTS cell viability counter screen (AID 1963579); note: nearly all actives have a fitted effect of over 45% in size; note: potency is the fitted concentration of half-maximal effect
How it was run: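 Cells carrying the p53 response-element beta-lactamase reporter are treated for 16 h at 37 C with test compounds in the presence of human liver microsomes and NADPH (both 0.5 mg/mL final); ATP-based CellTiter-Glo luminescence then reports viability.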

[19] = cAMP Responsive Elements (CRE) small molecule agonists, cell-based qHTS assay (AID 1963590)
How it was run: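 HEK 293T CRE-bla, 2,000 cells/well, 18 h preincubation 37 C/5% CO2; cpds (DMSO) pinned, 3 h; LiveBLAzer B/G FRET substrate, 2 h RT.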

[20] = p53 small molecule agonists, cell-based qHTS assay with human liver microsomes (AID 1963577)
How it was run: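 Compounds act here after metabolic activation: human liver microsomes and NADPH, both at 0.5 mg/mL final, were co-added to p53RE-bla cells. Incubation ran 16 h at 37 C, followed by LiveBLAzer detection.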
% is set by controls: 0 for no effect and ±100 for the full control effect.

C=CCC1(C(C)CC)C(=O)NC(=O)NC1=O (configuration not stated)
inactive: Potency [1] | Potency [2] | Potency [3] | Potency [4] | Potency [5] | Potency [6] | Potency [7] | Potency [8] | Potency [9] | Potency [10] | Potency [11] | Potency [12] | Potency [13] | Potency [14] | Potency [15] | Potency [16] | Potency [17]

C[N+]1(CCC(C(N)=O)(c2ccccc2)c2ccccc2)CCCCC1
inactive: Potency [1] | Potency [2] | Potency [3] | Potency [4] | Potency [18] | Potency [6] | Potency [7] | Potency [9] | Potency [10] | Potency [12] | Potency [19] | Potency [13] | Potency [14] | Potency [16] | Potency [17]

c1ccc(C2CC2)c(OCC2=NCCN2)c1
active: Potency [17] 8.41 µM
inactive: Potency [1] | Potency [2] | Potency [4] | Potency [20] | Potency [5] | Potency [18] | Potency [6] | Potency [7] | Potency [8] | Potency [9] | Potency [11] | Potency [12] | Potency [14] | Potency [16]

ClCCCCCCCl
inactive: Potency [1] | Potency [2] | Potency [3] | Potency [4] | Potency [18] | Potency [7] | Potency [9] | Potency [10] | Potency [11] | Potency [12] | Potency [19] | Potency [13] | Potency [14] | Potency [15] | Potency [16] | Potency [17]

CC1(C)CCC(Cc2ccc(Cl)cc2)C1(O)Cn1cncn1 (configuration not stated)
active: Potency [9] 16.8 µM
inactive: Potency [1] | Potency [2] | Potency [3] | Potency [4] | Potency [6] | Potency [7] | Potency [11] | Potency [12] | Potency [16]

CC(C)CCCCCCCOC(=O)c1ccccc1C(=O)OCCCCCCCC(C)C
inactive: Potency [1] | Potency [2] | Potency [4] | Potency [20] | Potency [5] | Potency [18] | Potency [6] | Potency [8] | Potency [9] | Potency [10] | Potency [11] | Potency [12] | Potency [19] | Potency [13] | Potency [14] | Potency [16] | Potency [17]

[Cl][Sn]([c]1ccccc1)([c]1ccccc1)[c]1ccccc1
inactive: activation [3] 2.74% [at 15.8 µM] | activation [4] 4.28% [at 11.8 µM] | activation [5] -5.37% [at 13.6 µM] | activity, negative = inhibition [9] -29.3% [at 12.7 µM] | activity, negative = inhibition [11] -4.75% [at 12.6 µM] | activation [12] 2.71% [at 15.8 µM] | activity change, negative = inhibition [14] 1.04% [at 19 µM] | activation [16] 8.68% [at 19 µM]
active: Potency [1] 1.03 µM | Potency [2] 0.58 µM | Potency [18] 6.14 µM | Potency [6] 6.14 µM | Potency [10] 10.4 µM | Potency [17] 7.3 µM

O=S(=O)(O)C(F)(F)C(F)(F)C(F)(F)C(F)(F)F
inactive: Potency [1] | Potency [3] | Potency [4] | Potency [5] | Potency [9] | Potency [10] | Potency [11] | Potency [12] | Potency [14]
active: Potency [2] 72.7 µM

CCCN(CCC)c1c([N+](=O)[O-])cc(S(N)(=O)=O)cc1[N+](=O)[O-]
inactive: Potency [2] | Potency [3] | Potency [4] | Potency [9]
active: Potency [1] 51.8 µM | Potency [6] 49.4 µM | Potency [10] 37 µM | Potency [17] 30.6 µM

— PubChem BioAssay (Tox21)
